Source: PubChem BioAssay (NCATS)
Inconclusive results are not listed. Entries that show only a call come without a potency. The source made the active and inactive calls. Unless noted, calls come from the whole dose curve.

Columns and labels:
[1] = S16 Schwann cell PMP22 intronic element firefly luciferase assay (AID 624032; active = well fitted curve in the direction sought with a large enough effect; an effect the other way counts as inactive or inconclusive; note: potency is the fitted concentration of half-maximal effect; nearly all actives have a fitted effect of over 30% in size)
Method in brief: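 Luciferase reporter of PMP22 intronic-element expression in stably transfected S16 rat Schwann cells, read by ONE-Glo luminescence after 24 h compound exposure at 37 C. Activity scaled between DMSO (0%) and positive-control PTC124; concentration-effect curves quality-classified.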

[2] = S16 Schwann cell PMP22 intronic element beta-lactamase assay (AID 624044); details: S16 rat Schwann cells, PMP22 element beta-lactamase FRET, 24 h; ratio activity, negative = inhibition: at 38.3 µM (top of the series) unless noted; note: potency is the fitted concentration of half-maximal effect; nearly all actives have a fitted effect of over 15% in size
Method in brief: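 Rat S16 Schwann cells with beta-Lac driven by a PMP22 intronic element, compound-treated 24 h at 37 °C. LiveBLAzer FRET B/G read: 460 nm normalized to potassium clavulanate vs DMSO; 535 nm FRET as viability; concentration-effect curves classified.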

[3] = Primary qHTS for Huh7 cytotoxicity: counterscreen for inhibitors of MERS-S pseudotyped particle cell entry (AID 1479147); details: outcome: dose series up to 57.1 µM unless noted
[4] = Primary qHTS for inhibitors of MERS-S pseudo-typed particle cell entry (AID 1479149); details: outcome: dose series up to 57.1 µM unless noted; note: nearly all actives have a fitted effect of over 60% in size
[5] = Primary qHTS for Vero E6 cytotoxicity: counterscreen for inhibitors of SARS-S pseudo-typed particle cell entry (AID 1479150); details: outcome: dose series up to 57.1 µM unless noted; note: potency is the fitted concentration of half-maximal effect
[6] = Cytotoxicity counterscreen for inhibitors of SARS-CoV-2 cell entry (AID 1645845); details: outcome: dose series up to 57.1 µM unless noted; note: nearly all actives have a fitted effect of over 50% in size
Method in brief: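 48 h compound treatment (after 1 h preincubation), HEK293-ACE2 cells, 37 C/5% CO2; ATP luminescence endpoint; normalized to cell wells and media blanks.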

[7] = Primary qHTS to identify inhibitors of SARS-CoV-2 cell entry (AID 1645846); details: SARS-CoV-2 pseudovirus cell entry assay, luminescence; activity change, negative = inhibition: at 57.1 µM (top of the series) unless noted; note: nearly all actives have a fitted effect of over 45% in size
Method in brief: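 HEK293 cells stably expressing human ACE2, pre-treated 1 h with compound, then infected with MLV particles pseudotyped with Wuhan-Hu-1 spike (C-terminal 19-aa truncation). Luciferase luminescence after 48 h at 37 °C, normalised to spike PP and bald PP.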

[8] = KB-8-5-11 P-gp reporter qHTS against the NCATS DSHEA and TCM libraries (AID 1919977; active = well fitted curve in the direction sought with a large enough effect; an effect the other way counts as inactive or inconclusive)
Method in brief: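 P-gp-overexpressing KB-8-5-11 cells were screened in colchicine-free medium at 500 cells/well, as a titration series. Cells were exposed for 72 h at 37C. Viability was read by CellTiter-Glo luminescence after 30 min at room temperature.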

[9] = molecular target: Glutathione peroxidase 1 (Homo sapiens) (UniProt P07203); assay: Primary qHTS Assay for Inhibitors of Recombinant Selenoprotein Glutathione Peroxidase 1 (GPX1) (AID 1845191; active = well fitted curve in the direction sought with a large enough effect; an effect the other way counts as inactive or inconclusive; note: nearly all actives have a fitted effect of over 65% in size)
Glutathione peroxidase 1 (Homo sapiens), sequence (P07203 whole entry, looked up): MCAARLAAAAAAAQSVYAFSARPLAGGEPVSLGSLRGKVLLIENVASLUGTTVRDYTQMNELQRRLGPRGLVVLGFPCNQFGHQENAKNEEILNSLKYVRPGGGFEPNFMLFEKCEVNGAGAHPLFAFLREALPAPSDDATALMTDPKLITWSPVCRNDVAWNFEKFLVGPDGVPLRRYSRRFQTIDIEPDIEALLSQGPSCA
Method in brief: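 10 nM GPX1 + cpd, 30 min RT; start w/ 1 mM GSH, 0.5 mM cumene hydroperoxide, 0.5 mM NADPH, 100 nM GR, 0.01% BSA; buffer 50 mM Tris-HCl pH 7.5, 2 mM EDTA, 150 mM NaCl; Fl 340/450, 0 & 15 min.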

[10] = molecular target: Phospholipid hydroperoxide glutathione peroxidase GPX4 (Homo sapiens) (UniProt P36969); assay: Primary qHTS Assay for Inhibitors of Recombinant Selenoprotein Glutathione Peroxidase 4 (GPX4) (AID 1845192; active = well fitted curve in the direction sought with a large enough effect; an effect the other way counts as inactive or inconclusive; note: nearly all actives have a fitted effect of over 65% in size)
Phospholipid hydroperoxide glutathione peroxidase GPX4 (Homo sapiens), sequence (P36969 whole entry, looked up): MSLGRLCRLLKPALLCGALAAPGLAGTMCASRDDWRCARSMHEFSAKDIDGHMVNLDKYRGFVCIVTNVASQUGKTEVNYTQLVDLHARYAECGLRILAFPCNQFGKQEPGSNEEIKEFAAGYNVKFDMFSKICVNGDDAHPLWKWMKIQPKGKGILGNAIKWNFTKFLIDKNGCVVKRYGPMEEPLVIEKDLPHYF
Method in brief: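 NADPH consumption, followed by fluorescence at 340/450 nm between 0 and 15 min, reports GPX4 activity via coupled glutathione reductase (100 nM). Enzyme 200 nM was pre-exposed to compound 30 min; 0.5 mM cumene hydroperoxide and 1 mM GSH served as substrates.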

Row | SMILES | Potency [1] | Potency [2] | Potency [3] | Potency [4] | Potency [5] | Potency [6] | Potency [7] | activity change, negative = inhibition [7] [%] | Potency [8] | Potency [9] | Potency [10]
1 | CC(C)n1c(/C=C/[C@H](O)C[C@H](O)CC(=O)O)c(-c2ccc(F)cc2)c2ccccc21 | 11.4 µM (active) | 14.1 µM (active) | inactive | inactive | 8.91 µM (active) | inactive | inactive | – | – | – | –
2 | Cc1oc(-c2ccccc2)nc1CCOc1ccc(CC2C(=O)NOC2=O)cc1 (stereo not given) | – | – | inactive | inactive | inactive | inactive | – | -23.4 | – | – | –
3 | CCCCC/C=C/C/C=C/CCCCCCCC(=O)O | – | – | inactive | inactive | inactive | inactive | – | -0.957 | inactive | – | –
4 | CC[C@H](C)C1NC(=O)[C@H](Cc2ccc(O)cc2)NC(=O)[C@@H](N)CSSC[C@@H](C(=O)N2CCC[C@H]2C(=O)N[C@@H](CC(C)C)C(=O)NCC(N)=O)NC(=O)[C@H](CC(N)=O)NC(=O)[C@H](CCC(N)=O)NC1=O (stereo not given in full) | – | – | inactive | inactive | inactive | inactive | – | -27.2 | – | – | –
5 | CCCCC[C@@H](O)CC[C@H]1[C@@H]2Cc3cccc(OCC(=O)O)c3C[C@@H]2C[C@@H]1O | – | – | inactive | inactive | inactive | inactive | – | -4.98 | – | – | –
6 | CCCCCCCCCCC(=O)O[C@H]1CC[C@H]2[C@@H]3CCC4=CC(=O)CC[C@]4(C)[C@H]3CC[C@]12C | – | – | inactive | inactive | inactive | inactive | inactive | – | – | inactive | inactive
